# PubChem BioAssay (Tox21)
# Records with an inconclusive call do not appear. Active and inactive are the calls of the source. Calls follow the shape of the full dose curve. Square brackets hold non-standard residues; d marks the D form. Peptide text beside a SMILES is read from it. pGlu = O=C1CC[C@@H](C(=O)O)N1
# Experiment: Nuclear factor erythroid 2-related factor 2/antioxidant responsive element (Nrf2/ARE) small molecule agonists: luciferase reporter gene qHTS assay in human keratinocytes (AID 1919969); also: nearly all actives have a fitted effect of over 35% in size
# Settings: KeratinoSens HaCaT ARE-luciferase, luminescence, 24 h; series mostly up to 92.4 µM; activity, positive = activation: at the top concentration
# From the text: National Center for Advancing Translational Sciences [NCATS]
# Division of Preclinical Innovation [DPI]
# U.S. Environmental Protection Agency [EPA]
# National Institutes of Environmental Health Sciences [NIEHS]
# National Toxicology Program [NTP]
# U.S. Food and Drug Administration [FDA]
# Oxidative stress has been implicated in the pathogenesis of a variety of diseases ranging from cancer to neurodegeneration. The antioxidant response element (ARE) signaling pathway plays an important role in the amelioration of oxidative stress. The KeratinoSens (Givaudan, Switzerland) is an in vitro test method which quantifies luciferase induction as a measure of activation of Keap1-Nrf2-antioxidationt/electrophile response element (ARE) dependant pathway in HaCaT human keratinocytes stably transfected with a selectable plasmid. The KeratinoSens assay is a cell-based assay with a reporter cell line to detect potential skin sensitizers by their ability to induce the Nrf2/ARE-response. The activation of the report gene under culture conditions can be detected by ONE-Glo Luciferase Assay System (Promega, Madison, WI). This cell line has been used to screen the Tox21 10K compound library to identify agonists that induce oxidative stress. The cytotoxicity of the Tox21 compound library against the KS-ARE cell line was tested in parallel by measuring the cell viability using CellTiter- Fluor assay system (Promega, Madison, WI) in the same wells.
# HaCaT derived cell line KeratinoSens were dispensed at 1,500 cells/5uL/well in 1536-well white wall/solid bottom plates using a Multidrop Combi (ThermoFisher Scientific, Waltham, MA) dispenser. After the assay plates were incubated at 37 C/5% CO2 for 5 h, 23 nL of compounds dissolved in DMSO, positive controls or DMSO only was transferred to the assay plate by a pintool workstation (Kalypsys, San Diego, CA). The plates were incubated at 37 C/5% CO2 for 23 h, followed by addition of 1uL/well of CellTiter-Fluor reagent into the assay plates using a Flying Reagent Dispenser (Aurora Discovery, San Diego, CA) for cell viability readout that measures cytotoxicity. After 1 h incubation at 37 C/5% CO2 the fluorescence intensity was measured using a ViewLux (PerkinElmer, Shelton, CT) plate reader. Then 4uL/well of One-Glo were added using a Flying Reagent Dispenser. After the plates were incubated at room temperature for 30 min, the luminescence intensity in the assay plates was measured using ViewLux plate reader.
# % is scaled to controls: 0 for no effect and ±100 for the full control effect; potency is read from the fitted curve at half-maximal effect.
SMILES,Potency,"activity, positive = activation"
CN(C)c1ccc(N=NS(=O)(=O)O)cc1,25.6 µM (active),
C=CCCCCCCCCCCCCCC,,-0.484% [at 19 µM] (inactive)
C=C[Si](OC)(OC)OC,,-6.07% (inactive)
CCNC(=O)[C@@H]1CCCN1C(=O)[C@H](CCCN=C(N)N)NC(=O)[C@H](CC(C)C)NC(=O)CNC(=O)[C@H](Cc1ccc(O)cc1)NC(=O)[C@H](CO)NC(=O)[C@H](Cc1c[nH]c2ccccc12)NC(=O)[C@H](Cc1cnc[nH]1)NC(=O)[C@@H]1CCC(=O)N1 ([pGlu]HWSYGLRP-NHEt),,-0.501% [at 42.5 µM] (inactive)
C[C@H]1COc2c(C3(N)CC3)c(F)cc3c(=O)c(C(=O)O)cn1c23,,-3.2% [at 42.5 µM] (inactive)
C=CCOC(=O)COCCC(C)C,,0.485% (inactive)
CCCCNC(=O)NCCCC,,11.5% (inactive)
O=S(=O)(c1ccc(OCc2ccccc2)cc1)c1ccccc1O,,-0.61% (inactive)
O=C=NCC1CCCC(CN=C=O)C1 (stereo not given),,0.747% (inactive)
CC(C)C[C@H](NC(=O)CNC(=O)[C@H](Cc1ccc(O)cc1)NC(=O)[C@H](CO)NC(=O)[C@H](Cc1c[nH]c2ccccc12)NC(=O)[C@H](Cc1cnc[nH]1)NC(=O)[C@@H]1CCC(=O)N1)C(=O)N[C@@H](CCCN=C(N)N)C(=O)N1CCC[C@H]1C(=O)NCC(N)=O (stereo in doubt),,1.33% [at 42.5 µM] (inactive)
Nc1cc(Cl)cc(S(=O)(=O)O)c1O,,-4.24% (inactive)
Cc1cc(C)c(N)cc1C,,0.667% (inactive)
CCCCCCCCCCCCCBr,,3.54% (inactive)
CCCC/C=C/C=C\C=O,61.1 µM (active),
O=C(c1ccccc1)c1ccc(O)cc1,,2.06% (inactive)
Cc1ccc(N)cc1S(=O)(=O)O,,-5.8% (inactive)
Oc1ccccc1F,,7.23% (inactive)
NNC(=O)CP(=O)(c1ccccc1)c1ccccc1,,-3.11% [at 42.5 µM] (inactive)
CCc1cc2cc(OC)c(OC)cc2c(Cc2ccccc2)n1,,7.46% [at 42.5 µM] (inactive)
CCCCC/C(=C\c1ccccc1)CO,,22.8% (inactive)

SMILES,Potency,"activity, positive = activation"
NS(=O)(=O)c1ccc(C(=O)O)cc1,,-2.66% [at 42.5 µM] (inactive)
CN1C(C(=O)Nc2ccccn2)=C(O)c2sccc2S1(=O)=O,,21.7% [at 42.5 µM] (inactive)
C[Si](C)(C)O[Si](O)(O)O,,-7.61% (inactive)
CN(C)c1ccc(O)c2c1C[C@H]1C[C@H]3[C@H](N(C)C)C(=O)C(C(N)=O)=C(O)[C@@]3(O)C(=O)C1=C2O,,-12% (inactive)
CC(C)(C)C(=O)c1ccccc1,,-0.363% (inactive)
COc1cc2c(cc1OC)[C@@H]1CC(=O)[C@@H](CC(C)C)CN1CC2,,1.07% [at 42.5 µM] (inactive)
Fc1ccc(C(c2ccc(F)cc2)N2CCNCC2)cc1,,-8.19% [at 42.5 µM] (inactive)
O=S(=O)(O)c1cc(Cl)c(Cl)cc1Cl,,-10% (inactive)
C=C(C)C(=O)OCCOCCOC(=O)C(=C)C,,-1.78% (inactive)
CCC[C@@H]1C[C@@H](C(=O)N[C@@H]([C@H]2O[C@H](SC)[C@H](O)[C@@H](O)[C@H]2O)[C@@H](C)O)N(C)C1,,0.297% [at 42.5 µM] (inactive)
C=C(C)[C@@H]1CC=C(C)C(=O)C1,,-4.91% (inactive)
CCc1c2c(nc3ccc(OC(=O)N4CCC(N5CCCCC5)CC4)cc13)-c1cc3c(c(=O)n1C2)COC(=O)[C@]3(O)CC,,13.8% [at 42.5 µM] (inactive)
COc1cc(C(C)C)c2c(c1)S(=O)(=O)N(COc1cc(=O)n3cccc(OCCN4CCCCC4)c3n1)C2=O,2.91 µM (active),
CCOc1ccc2[nH]cc(C(=O)NCc3ccccc3)c(=O)c2n1,,0.339% (inactive)
O=C(CCCCCCC(=O)Nc1ccccc1)NO,8.41 µM (active),
Cc1ccccc1N=C(N)Nc1ccccc1C,,3.03% (inactive)
CC(=O)/C(C)=C/C1C(C)=CCCC1(C)C (stereo not given),,-3.88% (inactive)
CCOCN(C(=O)CS(=O)(=O)O)c1c(C)cccc1CC,,8.69% (inactive)
Cc1ccc(OC(=O)CC(C)C)cc1,,1.16% (inactive)
COc1ccc(-c2nc3ccc(C4=NNC(=O)CC4C)cc3[nH]2)cc1 (stereo not given),,-4.6% [at 42.5 µM] (inactive)
